The values below come from PubChem BioAssay (EPA / NIEHS).

Results filed as inconclusive are left out. Some structures have more than one record in an assay (separate samples or runs), and their calls can disagree. Calls of active or inactive are those of the source. The calls were made as follows, unless noted: active = hit-call score of the fitted dose curve at least 0.9, where 1 is the maximum; inconclusive = response in the unintended direction; inactive = score below 0.9.

Experiment [1] is described as follows: CLD_ACTIN_48hr: CellzDirect (CLD) Gene Expression Assay for Baseline Control (Actin) at 48 hours (AID 2283702). In short, it runs like this: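 Primary human hepatocytes (two donor preparations) dosed daily for two days with ToxCast chemicals at multiple concentrations versus 0.2% DMSO vehicle; harvested at 48 h. Actin mRNA measured as a background control by quantitative nuclease protection assay with chemiluminescence.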

Read-out in experiment [2]: xenobiotic metabolism (CYP1A1), CYP1A1 (gene 1543)
The experiment can be described thus: CLD_CYP1A1_48hr: CellzDirect (CLD) Gene Expression Assay for xenobiotic metabolism (CYP1A1) at 48 hours (AID 2283705). An outline of the steps:
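Primary human hepatocytes from two donors dosed daily for two days at multiple concentrations, 0.2% DMSO vehicle; CYP1A1 mRNA induction at 48 h by qNPA chemiluminescence. Cytotoxicity noted by phase-contrast morphology.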

Read-out in experiment [3]: Glyceraldehyde-3-phosphate dehydrogenase (Homo sapiens) (UniProt P04406)
Briefly: CLD_GAPDH_48hr: CellzDirect (CLD) Gene Expression Assay for Baseline Control (Glyceraldehyde 3-phosphate dehydrogenase) at 48 hours (AID 2283706).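 Also: active means higher GAPDH mRNA than DMSO vehicle.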 In short, it runs like this: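 Primary human hepatocytes dosed daily for two days with fresh chemical at multiple concentrations, 0.2% DMSO vehicle; GAPDH mRNA measured at 48 h by quantitative nuclease protection assay with chemiluminescence, fitted upward relative to DMSO as background control.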

Read-out in experiment [4]: organic anion transporter (SLCO1B1), SLCO1B1 (gene 10599)
The experiment can be described thus: CLD_SLCO1B1_48hr: CellzDirect (CLD) Gene Expression Assay for organic anion transporter (SLCO1B1) at 48 hours (AID 2283707). An outline of the steps: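 Primary human hepatocytes from two donor preparations dosed daily for two days with multiple concentrations, 0.2% DMSO vehicle. SLCO1B1 mRNA at 48 h by quantitative nuclease protection assay, chemiluminescence; gain-of-signal fitted versus DMSO.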

Read-out in experiment [5]: glucuronosyltransferase (UGT1A1), UGT1A1 (gene 54658)
Briefly: CLD_UGT1A1_48hr: CellzDirect (CLD) Gene Expression Assay for glucuronosyltransferase (UGT1A1) at 48 hours (AID 2283709).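 Also: actives increase expression relative to DMSO so potency refers to induction.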 In short, it runs like this: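 Human primary hepatocytes dosed daily for two days (0.2% DMSO vehicle), harvested at 48 h. UGT1A1 mRNA induction measured by quantitative nuclease protection assay with chemiluminescence; gain of signal versus DMSO; cytotoxicity flagged from morphology.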

Read-out in experiment [6]: sulfotransferase (SULT2A), SULT2A1 (gene 6822)
Briefly: CLD_SULT2A_48hr: CellzDirect (CLD) Gene Expression Assay for sulfotransferase (SULT2A) at 48 hours (AID 2283710).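 Also: hits raise SULT2A1 transcript above the 0.2% DMSO vehicle baseline.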 An outline of the steps: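 Primary human hepatocytes (two donor preparations) dosed daily for two days with chemicals at multiple concentrations, vehicle 0.2% DMSO; SULT2A1 mRNA induction at 48 h by quantitative nuclease protection assay, chemiluminescent read-out, fitted for gain of signal versus DMSO.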

A short description of experiment [7]: STM_H9_CystineISnorm_perc: Stemina devTOX quickPredict H9 human embryonic stem cell (hESC)-based Assay for Cystine (CYSS) Metabolite Biomarker, Normalized (AID 2283713; active = hit-call score of the fitted dose curve at least 0.9, where 1 is the maximum; inactive = score below 0.9). In short, it runs like this:
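Undifferentiated H9 hESCs exposed 72 h, compound and media replaced every 24 h; final 24-h media analysed by UPLC-HRMS. Cystine normalized to C13 spike-in standard and median 0.1% DMSO control.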

Read-out in experiment [8]: Broad substrate specificity ATP-binding cassette transporter ABCG2 (Homo sapiens) (UniProt Q9UNQ0)
The experiment can be described thus: CLD_ABCG2_48hr: CellzDirect (CLD) Gene Expression Assay for ABC Transporter (ABCG2) at 48 hours (AID 2283704).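 As to AC50: potency for induction of ABCG2 mRNA above the DMSO baseline.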 In short, it runs like this:
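Primary human hepatocytes from two donors, dosed daily for 2 days, 0.2% DMSO vehicle, several concentrations. ABCG2 mRNA at 48 h by qNPA chemiluminescence, gain fitted versus DMSO; cytotoxicity flagged by morphology.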

Read-out in experiment [9]: alkyl and aryl transferase (GSTA2), GSTA2 (gene 2939)
Briefly: CLD_GSTA2_48hr: CellzDirect (CLD) Gene Expression Assay for alkyl and aryl transferase (GSTA2) at 48 hours (AID 2283708).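 Also: active means mRNA induction above DMSO vehicle baseline.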 An outline of the steps:
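Primary human hepatocytes dosed daily for two days (0.2% DMSO vehicle), harvested at 48 h. GSTA2 mRNA induction measured by quantitative nuclease protection assay with chemiluminescent imaging, fitted for gain of signal relative to DMSO.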

Read-out in experiment [10]: xenobiotic metabolism (CYP1A2), CYP1A2 (gene 1544)
The experiment can be described thus: CLD_CYP1A2_48hr: CellzDirect (CLD) Gene Expression Assay for xenobiotic metabolism (CYP1A2) at 48 hours (AID 2283703). In short, it runs like this: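 Primary human hepatocytes from two donor preparations were dosed daily for two days at multiple concentrations in 0.2% DMSO vehicle. CYP1A2 mRNA was measured at 48 hours by chemiluminescent quantitative nuclease protection assay, with gain of signal fitted versus DMSO and cytotoxicity annotated from morphology.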

Sequence of Glyceraldehyde-3-phosphate dehydrogenase (Homo sapiens) (P04406 whole entry, looked up): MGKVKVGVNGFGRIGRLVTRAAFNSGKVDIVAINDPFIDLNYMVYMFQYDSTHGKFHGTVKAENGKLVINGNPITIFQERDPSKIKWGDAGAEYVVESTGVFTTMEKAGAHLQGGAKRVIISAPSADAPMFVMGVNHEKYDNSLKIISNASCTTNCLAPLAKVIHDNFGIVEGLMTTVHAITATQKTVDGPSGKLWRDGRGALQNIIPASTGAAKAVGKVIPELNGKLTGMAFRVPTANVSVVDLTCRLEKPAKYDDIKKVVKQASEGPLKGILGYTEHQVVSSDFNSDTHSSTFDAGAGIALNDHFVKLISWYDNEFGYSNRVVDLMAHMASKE
Sequence of Broad substrate specificity ATP-binding cassette transporter ABCG2 (Homo sapiens) (Q9UNQ0 whole entry, looked up): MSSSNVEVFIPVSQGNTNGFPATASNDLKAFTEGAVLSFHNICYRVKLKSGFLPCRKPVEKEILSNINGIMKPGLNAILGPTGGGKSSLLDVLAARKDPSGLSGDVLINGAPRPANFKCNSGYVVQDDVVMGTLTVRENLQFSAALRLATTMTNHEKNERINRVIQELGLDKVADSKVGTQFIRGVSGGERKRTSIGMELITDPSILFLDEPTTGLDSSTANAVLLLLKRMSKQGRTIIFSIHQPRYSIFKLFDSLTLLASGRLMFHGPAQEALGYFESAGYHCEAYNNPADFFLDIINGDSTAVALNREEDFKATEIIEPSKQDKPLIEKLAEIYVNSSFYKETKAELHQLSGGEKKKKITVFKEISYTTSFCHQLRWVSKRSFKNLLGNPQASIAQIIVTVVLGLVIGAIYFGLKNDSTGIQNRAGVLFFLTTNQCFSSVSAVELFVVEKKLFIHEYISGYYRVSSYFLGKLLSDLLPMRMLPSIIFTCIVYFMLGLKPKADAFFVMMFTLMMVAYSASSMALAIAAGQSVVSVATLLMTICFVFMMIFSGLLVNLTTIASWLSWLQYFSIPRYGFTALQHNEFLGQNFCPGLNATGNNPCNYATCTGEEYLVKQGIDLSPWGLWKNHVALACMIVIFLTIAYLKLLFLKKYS

With `Cc1nn(-c2cc(NS(C)(=O)=O)c(Cl)cc2Cl)c(=O)n1C(F)F`, the compound was classed as inactive in experiment [1], in experiment [2], in experiment [3], in [4], in experiment [5] and in [6]. Moreover, the result in [7] was inactive.
For `COP(=O)(OC)SCn1c(=O)oc2cc(Cl)cnc21`, the outcome in experiment [1], in [8], in experiment [2], in experiment [9] and in experiment [6] was inactive.
In the case of `CNC(=O)Oc1cccc2c1OC(C)(C)O2`, the outcome in experiment [1], in experiment [2] and in experiment [9] was inactive.
As for `CC(C)=CC1C(C(=O)OCN2C(=O)C3=C(CCCC3)C2=O)C1(C)C` (configuration not stated), the result in [1], in [8], in [2], in [3], in [9] and in experiment [5] was inactive.
For `COc1ccc(C(=CC(=O)N2CCOCC2)c2ccc(Cl)cc2)cc1OC`, the compound was called inactive in [1], in experiment [5] and in experiment [7]. The AC50 in experiment [8] was 32 µM (active); in experiment [2], 4.77 µM (active); in [9], 32.2 µM (active).
Consider `CCCCOC(=O)[C@@H](C)Oc1ccc(Oc2ccc(C#N)cc2F)cc1`, for which the compound was classed as inactive in experiment [1], in experiment [8], in [2], in experiment [9] and in experiment [5]. Moreover, the AC50 in [7] was 77.7 µM (active).
`CSc1nc(NC(C)C)nc(NC(C)C)n1`: the AC50 was 20 µM (active) in [2] and 0.234 µM (active) in [7]. Also, in experiment [9], the outcome was inactive.
For `O=[N+]([O-])c1cc(C(F)(F)F)c(Cl)c([N+](=O)[O-])c1Nc1ncc(C(F)(F)F)cc1Cl` the same measures were 0.627 µM (active), 16.4 µM (active) and “inactive”.
Consider `CCNc1nc(Cl)nc(NC(C)(C)C#N)n1`, for which the compound was called inactive in experiment [10], in [2] and in experiment [7].
In the case of `CCC(=O)Nc1ccc(Cl)c(Cl)c1`, the AC50 in [10] was 4.67 µM (active); in [2], 4.64 µM (active). Further, the compound was called inactive in [5].
As to `CCC(=NOC/C=C/Cl)C1=C(O)CC(C2CCOCC2)CC1=O` (configuration not stated), the compound was called inactive in experiment [10], in experiment [3], in [4], in experiment [9], in experiment [5] and in experiment [7].
`CCOP(=S)(OCC)Oc1ccc([N+](=O)[O-])cc1`: the AC50 in experiment [10] was 2.97 µM (active); in [2], 3.61 µM (active).
With `C#CC(C)(C)NC(=O)c1cc(Cl)cc(Cl)c1`, the compound was classed as inactive in experiment [2] and in experiment [9]. Also, the AC50 in experiment [5] is 6.38 µM (active).
Regarding `CCOP(=S)(OCC)Oc1ccc2c(C)c(Cl)c(=O)oc2c1`, the call in [8], in [9] and in experiment [7] was inactive. Besides, the AC50 in experiment [2] is 1.89 µM (active).
As for `CN(C)[C@@H]1C(=O)C(C(N)=O)=C(O)[C@@]2(O)C(=O)C3=C(O)c4c(O)cccc4[C@@](C)(O)[C@H]3[C@H](O)[C@@H]12`, the compound was classed as inactive in [2], in experiment [3], in experiment [4], in experiment [9], in [6] and in experiment [7]. Further, the AC50 in [7] is 11.6 µM (active).
On to `Cc1cc(C2CC2)nc(Nc2ccccc2)n1`, for which the call in experiment [2], in [9] and in [5] was inactive.
As for `CCCCSP(=O)(SCCCC)SCCCC`, the values for the AC50 in experiment [8], in experiment [2] and in experiment [6] were 33.5 µM (active), 4.08 µM (active) and 33.4 µM (active), respectively. Besides, the call in [4] was inactive.
Take `COP(=O)(NC(C)=O)SC` (configuration not stated): the compound was classed as inactive in experiment [8], in [2], in [3], in experiment [4], in [9] and in [5].
In the case of `CCOP(=O)(SC(C)CC)N1CCSC1=O` (configuration not stated), the AC50 in [10] is 4.51 µM (active). Also, the compound was called inactive in [8], in [4] and in [9].
On to `Cc1ccn2nc(S(=O)(=O)Nc3c(F)cccc3F)nc2n1`, for which the compound was classed as inactive in experiment [8], in experiment [4] and in experiment [7].

The AC50 is the midpoint of the concentration-response curve, whichever way the signal moves.
